The text below walks through data of PubChem BioAssay (Tox21).

A number with no mark means an inactive call. Records with an inconclusive call do not appear. The source made the active and inactive calls. Unless noted, calls follow the shape of the full dose curve.

Assay [1] can be described thus: Nuclear factor erythroid 2-related factor 2/antioxidant responsive element (Nrf2/ARE) small molecule agonists: qHTS cell viability counter screen in human keratinocytes (AID 1919968; active = well fitted curve in the direction sought with a large enough effect in the repeat runs; an effect the other way counts as inactive or inconclusive; also: nearly all actives have a fitted effect of over 55% in size; also: potency is read from the fitted curve at half-maximal effect). The essentials:
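Parallel cytotoxicity read: KeratinoSens HaCaT cells, compound treatment 23 h, viability by CellTiter-Fluor fluorescence 1 h post-reagent.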

Assay [2] in a line: Nuclear factor erythroid 2-related factor 2/antioxidant responsive element (Nrf2/ARE) small molecule agonists: luciferase reporter gene qHTS assay in human keratinocytes (AID 1919969). Also: nearly all actives have a fitted effect of over 35% in size. Also: potency is read from the fitted curve at half-maximal effect.
Assay [3] deals with Gonadotropin-releasing hormone receptor (Homo sapiens) (UniProt P30968). In words: Human gonadotropin-releasing hormone receptor (GnRHR) small molecule agonists, calcium flux assay in GnRHR-HEK293 cells (AID 1920063). Also: nearly all actives have a fitted effect of over 35% in size. The essentials:
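Calcium flux, agonist mode, human GnRHR stably integrated in HEK293; dye 1 h at 37 C before compound; Ex/Em=480/540 kinetic read, 3 min; 15 concentrations, triplicate.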

Assay [4] addresses KiSS-1 receptor (Homo sapiens) (UniProt Q969F8). The assay can be described thus: Human kisspeptin (KISS1R) small molecule agonists, calcium flux assay in KISS1R-HEK293 cells (AID 1920064; active = well fitted curve in the direction sought with a large enough effect in the repeat runs; an effect the other way counts as inactive or inconclusive). The essentials:
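Triplicate 15-concentration series were applied to dye-loaded human KISS1R HEK293 cells, and agonist-evoked calcium fluorescence was captured for 3 min.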

Assay [5] can be described thus: G protein-coupled receptor (GPCR) small molecule agonists, calcium flux assay: HEK293 wild type cell line counter screen (AID 1920065). In outline: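 Non-specific calcium responders were flagged by adding DMSO-dissolved compounds to dye-loaded cells and reading 480/540 nm fluorescence each second for 3 min; ATP served as positive control.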
Assay [6] in a line: p53 small molecule agonists, cell-based qHTS assay with human liver microsomes (AID 1963577).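 Also: p53 response element beta-lactamase reporter cells with liver microsomes plus NADPH.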 The essentials: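 Metabolically competent format: test substances, human liver microsomes and NADPH (both 0.5 mg/mL final) incubated with p53RE-bla cells 16 h at 37 C. Beta-lactamase reporter signal then quantified by fluorescence.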
The nature of assay [7]: p53 small molecule agonists, cell-based qHTS assay with rat liver microsomes (AID 1963578). In outline:
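Each plate received p53RE-bla cells, then compound, then rat liver microsomes and NADPH (both 0.5 mg/mL final). Plates were held 16 h at 37 C, and beta-lactamase activity was detected with LiveBLAzer over 2 h.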

Assay [8] in a line: p53 small molecule agonists, cell-based qHTS assay with human liver microsomes: qHTS cell viability counter screen (AID 1963579). Also: nearly all actives have a fitted effect of over 45% in size. Also: potency is read from the fitted curve at half-maximal effect. In outline:
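Tox21 library compounds, delivered from DMSO stocks, were tested on p53RE-bla cells together with 0.5 mg/mL human liver microsomes and 0.5 mg/mL NADPH (final) over 16 h at 37 C; CellTiter-Glo luminescence served as the cytotoxicity measure.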

Assay [9] can be described thus: p53 small molecule agonists, cell-based qHTS assay with rat liver microsomes: qHTS cell viability counter screen (AID 1963580). Also: nearly all actives have a fitted effect of over 45% in size. In outline: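 Cytotoxicity counter screen: intracellular ATP read by CellTiter-Glo luminescence in the p53 reporter wells. HCT-116 p53RE-bla cells were treated for 16 h at 37 C alongside rat liver microsomes and NADPH, each 0.5 mg/mL final.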

Assay [10] is described as follows: p53 small molecule agonists, cell-based qHTS assay: qHTS cell viability counter screen (AID 1963581). Also: nearly all actives have a fitted effect of over 45% in size. Also: potency is read from the fitted curve at half-maximal effect. In outline:
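Multiplexed with the reporter read, a CellTiter-Glo step (30 min, room temperature) gauges ATP-based viability of HCT-116 p53RE-bla cells after 16 h compound incubation at 37 C.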

The target in assay [11] is 5-hydroxytryptamine receptor 2A (Homo sapiens) (UniProt P28223). In words: 5-hydroxytryptamine receptor 2A (HTR2A) small molecule antagonists, cell-based qHTS assay (AID 1963586). Also: nearly all actives have a fitted effect of over 45% in size. Also: potency is read from the fitted curve at half-maximal effect. In outline:
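CHO cells stably expressing human HTR2A were plated for 18 h at 37 C, then loaded with calcium dye for 1 h. Compounds were preincubated 5 min at room temperature before DOI (4 nM solution) was added. Kinetic fluorescence was read for 3 min.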

Assay [12] shares this target. The assay can be described thus: 5-hydroxytryptamine receptor 2A (HTR2A) small molecule agonists, cell-based qHTS assay (AID 1963587). Also: nearly all actives have a fitted effect of over 30% in size. In outline: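 Kinetic calcium-flux fluorescence (2 min, 1 sec intervals) after compound addition in agonist mode. HTR2A-CHO cells were cultured 18 h, then dye-loaded 1 h at 37 C.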
Assay [13] concerns the target Muscarinic acetylcholine receptor M1 (Homo sapiens) (UniProt P11229). In words: Cholinergic receptor muscarinic 1 (CHRM1) small molecule agonists, cell-based qHTS assay (AID 1963589). Also: nearly all actives have a fitted effect of over 35% in size. The essentials: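 qHTS, 15-point titration, 3 independent runs: compounds pin-transferred onto dye-loaded CHRM1-CHO cells (human M1), calcium fluorescence followed every second to detect agonism.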

Assay [14] is described as follows: cAMP Responsive Elements (CRE) small molecule antagonists, cell-based qHTS assay (AID 1963591; active = well fitted inhibition curve with a large enough effect in the signal ratio in the repeat runs, not every such curve was filed as active; the % refers to the signal ratio). The essentials:
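Fluorescence intensity from cleaved LiveBLAzer B/G substrate (2 h, room temperature) quantified CRE-bla activity in HEK 293T cells exposed 3 h to compound with 0.25 uM final NKH477.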

In assay [15] the target is Beta-2 adrenergic receptor (Homo sapiens) (UniProt P07550). The assay can be described thus: Adrenergic beta2 receptor (ADRB2) small molecule antagonists, cell-based qHTS assay (AID 1963592). Also: series mostly up to about 92 µM; nearly all actives have a fitted effect of over 50% in size. The essentials: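 Assay format: CHO-ADRB2 cells, 18-20hr seeding at 37C/5% CO2, then compound plus 1nM isoproterenol agonist mix for 0.5hr RT. Homogeneous time-resolved fluorescence cAMP detection after 1hr, expressed as 665/615 nm ratio.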

Assay [16] deals with D(2) dopamine receptor (Homo sapiens) (UniProt P14416). In words: Dopamine D2 receptor (DRD2) small molecule agonists, cell-based qHTS assay (AID 1963594). Also: nearly all actives have a fitted effect of over 35% in size. In outline: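 cAMP accumulation in DRD2-HEK293 cells measured by HTRF after 1 h detection; compounds added 10 min before NKH477 (200nM […]) forskolin-analogue stimulation, 30 min at room temperature, with Ro20-1724 present at 0.1 mM final.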

The target is the same in assay [17]. In words: Dopamine D2 receptor (DRD2) small molecule antagonists, cell-based qHTS assay (AID 1963595; active = well fitted inhibition curve with a large enough effect in the signal ratio in the repeat runs, with a control signal flat; the % refers to the signal ratio). The essentials:
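Antagonism was scored as restored cAMP in HEK293-DRD2 cells. These cells were stimulated with 200 nM NKH477 and 12 nM quinpirole for 30 min at room temperature, in the presence of 0.1 mM Ro20-1724.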

Assay [18] can be described thus: cAMP Responsive Elements (CRE) small molecule agonists, cell-based qHTS assay (AID 1963590). In outline:
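Quantitative HTS for CRE agonists: HEK 293T CRE-bla cells, overnight plating, 3 h compound incubation at 37 C/5% CO2, then 2 h room-temperature LiveBLAzer B/G FRET substrate loading.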

For assay [19], the target named is Beta-2 adrenergic receptor (Homo sapiens) (UniProt P07550). The assay can be described thus: Adrenergic beta2 receptor (ADRB2) small molecule agonists, cell-based qHTS assay (AID 1963593).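 Also: CHO cells stably overexpressing human ADRB2.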 The essentials: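 CHO cells stably over-expressing ADRB2 were plated overnight at 37C, then dosed with compounds plus a stimulation mix containing 100uM IBMX and 25uM Ro-20-1724 for 0.5hr at room temperature. cAMP was measured by HTRF competition, 1hr.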

Chain of D(2) dopamine receptor (Homo sapiens) (P14416 whole entry, looked up): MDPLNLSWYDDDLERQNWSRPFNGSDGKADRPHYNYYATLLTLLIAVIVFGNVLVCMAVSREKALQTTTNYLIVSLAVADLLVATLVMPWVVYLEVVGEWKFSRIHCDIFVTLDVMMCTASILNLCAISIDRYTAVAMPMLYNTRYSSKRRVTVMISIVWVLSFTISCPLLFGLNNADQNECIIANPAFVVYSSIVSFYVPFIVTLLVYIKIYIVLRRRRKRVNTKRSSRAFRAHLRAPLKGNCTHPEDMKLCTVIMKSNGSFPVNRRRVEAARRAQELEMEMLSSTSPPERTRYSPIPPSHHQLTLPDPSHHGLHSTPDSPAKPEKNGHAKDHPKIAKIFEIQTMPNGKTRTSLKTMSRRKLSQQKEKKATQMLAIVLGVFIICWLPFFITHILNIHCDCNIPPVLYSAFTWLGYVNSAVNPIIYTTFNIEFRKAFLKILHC
Chain of 5-hydroxytryptamine receptor 2A (Homo sapiens) (P28223 whole entry, looked up): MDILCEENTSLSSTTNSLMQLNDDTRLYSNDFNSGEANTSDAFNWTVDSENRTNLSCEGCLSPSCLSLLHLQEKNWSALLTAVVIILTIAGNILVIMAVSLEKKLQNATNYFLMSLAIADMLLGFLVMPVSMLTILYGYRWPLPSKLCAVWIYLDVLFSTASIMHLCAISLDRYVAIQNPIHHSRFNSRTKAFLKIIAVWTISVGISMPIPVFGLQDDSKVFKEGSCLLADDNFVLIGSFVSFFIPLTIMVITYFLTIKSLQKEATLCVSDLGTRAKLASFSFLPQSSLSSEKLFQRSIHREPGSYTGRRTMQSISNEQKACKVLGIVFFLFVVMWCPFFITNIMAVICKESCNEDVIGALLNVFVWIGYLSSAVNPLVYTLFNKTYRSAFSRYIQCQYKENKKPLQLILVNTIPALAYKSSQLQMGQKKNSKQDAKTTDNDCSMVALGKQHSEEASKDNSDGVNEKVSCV
Chain of Muscarinic acetylcholine receptor M1 (Homo sapiens) (P11229 whole entry, looked up): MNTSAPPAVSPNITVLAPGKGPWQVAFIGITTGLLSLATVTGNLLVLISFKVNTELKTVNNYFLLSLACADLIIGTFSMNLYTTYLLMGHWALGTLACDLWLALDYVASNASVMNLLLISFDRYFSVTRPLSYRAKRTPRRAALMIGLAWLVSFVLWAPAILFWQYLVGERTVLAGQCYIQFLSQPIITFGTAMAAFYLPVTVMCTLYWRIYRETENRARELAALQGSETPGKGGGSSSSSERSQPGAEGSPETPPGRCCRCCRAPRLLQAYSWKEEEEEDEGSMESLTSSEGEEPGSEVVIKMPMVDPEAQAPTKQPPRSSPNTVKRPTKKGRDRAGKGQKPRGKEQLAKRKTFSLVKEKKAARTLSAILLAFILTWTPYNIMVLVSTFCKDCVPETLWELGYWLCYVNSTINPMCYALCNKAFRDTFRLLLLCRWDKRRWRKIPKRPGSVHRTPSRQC
Chain of Beta-2 adrenergic receptor (Homo sapiens) (P07550 whole entry, looked up): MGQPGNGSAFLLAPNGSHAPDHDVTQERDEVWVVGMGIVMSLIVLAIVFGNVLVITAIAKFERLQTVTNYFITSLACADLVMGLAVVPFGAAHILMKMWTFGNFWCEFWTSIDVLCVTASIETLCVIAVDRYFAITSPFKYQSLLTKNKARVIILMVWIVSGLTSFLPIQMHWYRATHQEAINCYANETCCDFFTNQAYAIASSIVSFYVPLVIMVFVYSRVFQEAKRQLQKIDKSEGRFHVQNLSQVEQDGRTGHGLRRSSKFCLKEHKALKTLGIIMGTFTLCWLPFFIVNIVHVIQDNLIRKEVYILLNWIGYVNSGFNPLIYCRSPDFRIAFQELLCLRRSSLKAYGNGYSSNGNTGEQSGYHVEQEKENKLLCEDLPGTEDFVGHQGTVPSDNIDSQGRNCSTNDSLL
Chain of KiSS-1 receptor (Homo sapiens) (Q969F8 whole entry, looked up): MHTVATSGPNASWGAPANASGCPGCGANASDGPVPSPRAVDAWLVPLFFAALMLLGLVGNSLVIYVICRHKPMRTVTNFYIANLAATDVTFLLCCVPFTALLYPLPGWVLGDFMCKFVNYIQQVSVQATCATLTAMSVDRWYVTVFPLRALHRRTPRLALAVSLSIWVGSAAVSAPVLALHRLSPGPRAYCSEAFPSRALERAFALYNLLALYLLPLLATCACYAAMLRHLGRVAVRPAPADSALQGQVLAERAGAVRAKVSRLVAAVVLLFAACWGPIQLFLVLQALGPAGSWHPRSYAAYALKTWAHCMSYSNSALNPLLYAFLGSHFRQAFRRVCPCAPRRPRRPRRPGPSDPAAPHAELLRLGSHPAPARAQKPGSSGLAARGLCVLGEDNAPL
Chain of Gonadotropin-releasing hormone receptor (Homo sapiens) (P30968 whole entry, looked up): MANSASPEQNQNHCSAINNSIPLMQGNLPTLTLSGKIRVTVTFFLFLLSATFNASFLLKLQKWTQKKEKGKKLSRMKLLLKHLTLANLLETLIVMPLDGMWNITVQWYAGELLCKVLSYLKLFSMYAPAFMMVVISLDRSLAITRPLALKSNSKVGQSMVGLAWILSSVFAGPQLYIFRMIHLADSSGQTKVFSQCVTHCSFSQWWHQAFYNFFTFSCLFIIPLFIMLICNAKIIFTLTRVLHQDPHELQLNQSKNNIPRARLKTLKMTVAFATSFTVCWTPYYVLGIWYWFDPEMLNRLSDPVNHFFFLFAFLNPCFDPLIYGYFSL

Take `O=C(CCc1ccc(O)cc1)c1c(O)cc(O)cc1O`: the Potency entry in [1], in assay [3], in assay [6], in assay [7], in [8] and in assay [9] was “inactive” throughout. Besides, the Potency result in assay [10], in assay [12], in assay [13], in [14], in assay [15] and in assay [16] was “inactive” throughout. Also, the Potency entry in [17] is “inactive”. The figures for the Potency in [2] and in [11] were 70.1 µM (active) and 38.4 µM (active), respectively. In addition, the outcome in assay [4] and in assay [5] was inactive.
`CCCOC(=O)c1ccc(C(=O)OCCC)nc1`: the Potency result in [1], in [2], in assay [3], in [6], in [7] and in assay [8] was “inactive” in each case. Moreover, the Potency result in assay [9], in assay [10], in assay [11], in assay [12], in assay [13] and in [15] was “inactive” in each case. Moreover, the Potency entry in assay [16] and in [17] was “inactive” in each case. In addition, the result in [4] and in assay [5] was inactive.
Consider `O=C(O)CCN(C1(C(=O)NO)CCCC1)S(=O)(=O)c1ccc(Oc2ccc(F)cc2)cc1`, for which the Potency result in assay [1], in assay [2], in assay [3], in assay [6], in assay [7] and in assay [8] was “inactive” throughout. Besides, the Potency entry in [9], in assay [10], in assay [11], in assay [12], in assay [13] and in assay [18] was “inactive” throughout. In addition, the Potency entry in assay [15], in assay [19], in [16] and in assay [17] was “inactive” each time. The result in assay [4] and in [5] was inactive.
As to `O=C(O)c1cc(O)c2ccccc2c1O`, the Potency in assay [1] is 6.11 µM (active); in assay [2], 1.72 µM (active); in [8] it was 8.14 µM (active). Moreover, the Potency entry in assay [3], in [6], in assay [7], in [9], in assay [10] and in [11] was “inactive” in each case. The Potency result in assay [12], in [13], in [14], in [15] and in assay [16] was “inactive” throughout. Also, the result in assay [4] and in assay [5] was inactive.
With `O=C(c1ccc(O)cc1)c1ccc(Cl)cc1`, the Potency entry in assay [1], in assay [2], in assay [3], in [6], in assay [7] and in [8] was “inactive” in each case. Moreover, the Potency entry in assay [9], in assay [10], in [11], in [12], in [13] and in assay [15] was “inactive” throughout. Further, the Potency result in assay [16] and in assay [17] was “inactive” each time. The outcome in assay [4] and in assay [5] was inactive.
With `Nc1ccc2cc(S(=O)(=O)O)cc(O)c2c1`, the Potency result in assay [1], in [2], in assay [3], in assay [6], in assay [7] and in assay [8] was “inactive” each time. The Potency entry in [9], in assay [10], in [11], in assay [12], in assay [13] and in assay [14] was “inactive” in each case. The outcome in assay [4] and in [5] was inactive.
As for `CCOC(=O)CCCCCCCCC(=O)OCC`, the Potency entry in [1], in assay [2], in [3], in [6], in assay [7] and in assay [8] was “inactive” throughout. In addition, the Potency entry in assay [9], in [10], in assay [11], in assay [12], in assay [13] and in assay [18] was “inactive” each time. Also, the Potency result in assay [14], in assay [15], in [16] and in [17] was “inactive” each time. In addition, the outcome in assay [4] and in assay [5] was inactive.
With `CC1=C(C(=O)OC(C)C)C(c2cccc([N+](=O)[O-])c2)C(C(=O)OC2CN(C(c3ccccc3)c3ccccc3)C2)=C(N)N1` (configuration not stated), the Potency is 8.41 µM (active) in [1] and 11.2 µM (active) in assay [10]. Further, the Potency result in [2], in assay [3], in [6], in [7], in assay [8] and in [9] was “inactive” each time. The Potency entry in [11], in assay [12], in assay [13], in assay [15], in [19] and in assay [16] was “inactive” throughout. The Potency entry in [17] was “inactive”. The result in [4] and in assay [5] was inactive.
